Source: PubChem
The full list was thinned out, with hits kept by preference.
TbPYK inhibitor: qHTS of Trypanosoma Brucei Inhibitors; pyruvate kinase (Trypanosoma brucei), Q57TT1; TbPYK enzyme, Kinase-Glo Plus ATP luminescence, 45 min; Potency, µM (titrated, usually from 76.8 µM), without a hit: top-dose activity, negative = inhibition, most hits filed as inhibitors; 410,000 compounds, 0.12% hits; further: potency means the concentration at half of the fitted maximal effect; on the % scale 0 is the no-effect control and ±100 the full control effect; nearly all actives have a fitted effect of over 50% in size
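Enzyme and substrate buffer are dispensed first and compound is pin-transferred. ADP at 130 uM final then starts the reaction, which runs 45 min at room temperature. Detection reagent is added for 10 min before luminescence is imaged.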
Sm TGR block: qHTS Assay for the Inhibitors of Schistosoma Mansoni Peroxiredoxins; Schistosoma mansoni thioredoxin glutathione reductase (TGR), Q962Y6; purified TGR, DTNB reduction, TNB absorbance 405 nm; Potency, µM (doses to about 114 µM), inactives show at the highest dose activity change, negative = inhibition, actives largely listed as inhibitors; 360,000 compounds, 3% hits; further: potency means the concentration at half of the fitted maximal effect; on the % scale 0 is the no-effect control and ±100 the full control effect; nearly all actives have a fitted effect of over 60% in size
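First, TGR (20 nM dispensed) and NADPH were mixed with compound. Second, a 15 min room-temperature incubation followed. Third, further NADPH and then DTNB were added to start the reaction. Finally, TNB absorbance was monitored kinetically.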
Cycloheximide cs: Cycloheximide Counterscreen for Small Molecule Inhibitors of Shiga Toxin. cell reporter, cycloheximide protein synthesis inhibition counterscreen. max response, %. 300,000 compounds, 12% hits; in the data active means max response mostly above about 13%, no sharp cut-off; inactive means mostly below about 14%; further: read at 38.3 µM for the half of the compounds with a filed dose; 0% is about no effect
Giardia FBPA inh-1: qHTS Assay for Inhibitors of Fructose-1,6-bisphosphate Aldolase from Giardia Lamblia; A8B2U2; purified Giardia FBPA; Potency, µM (doses to about 59.6 µM), for inactives: at the top dose activity, negative = inhibition, actives largely listed as inhibitors; 290,000 compounds, 0.71% hits; further: potency means the concentration at half of the fitted maximal effect; on the % scale 0 is the no-effect control and ±100 the full control effect; nearly all actives have a fitted effect of over 55% in size
Target sequence (A8B2U2 whole entry, looked up): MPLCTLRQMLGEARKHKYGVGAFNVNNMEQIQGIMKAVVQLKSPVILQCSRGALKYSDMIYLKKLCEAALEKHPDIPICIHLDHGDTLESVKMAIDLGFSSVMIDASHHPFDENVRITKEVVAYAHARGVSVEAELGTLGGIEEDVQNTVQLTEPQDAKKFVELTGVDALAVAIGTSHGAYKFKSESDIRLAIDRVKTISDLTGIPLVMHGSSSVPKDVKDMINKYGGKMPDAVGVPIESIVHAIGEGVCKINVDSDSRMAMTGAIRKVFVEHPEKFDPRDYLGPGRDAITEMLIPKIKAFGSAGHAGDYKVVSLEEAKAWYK
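Giardia FBPA (40 nM reagent) was preincubated 10 min at RT with compound (up to 57.5 uM final), then substrate plus GAPDH/TPI/NAD/arsenate coupling system with diaphorase/resazurin was added; resorufin fluorescence (525/598 nm) was read after 20 min.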
Shiga inhibitor: A qHTS for Small Molecule Inhibitors of Shiga Toxin | inhibition, % at 38.7 µM | Vero cells, Shiga toxin protein synthesis inhibition reporter | 290,000 compounds, 9.2% hits; in the data active means inhibition mostly above about 28%, no sharp cut-off; inactive means mostly below about 43%; further: 0% is about no effect
LmPK inh: qHTS Assay for Inhibitors of Leishmania Mexicana Pyruvate Kinase (LmPK); 290,000 compounds, 0.37% hits; Potency, µM (highest dose often 57.5 µM), inactives show top-dose activity change, negative = inhibition, most hits filed as inhibitors; purified LmPK, Kinase-Glo ATP luminescence, 1 h; AID 1721, 2009; Q27686; further: potency means the concentration at half of the fitted maximal effect; on the % scale 0 is the no-effect control and ±100 the full control effect
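In 50 mM imidazole pH 7.2 with 7 mM MgCl2, LmPK (0.1 nM) turned over PEP (0.5 mM) and ADP (0.1 mM) for 1 h at room temperature. Luciferase read-out of ATP.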
Giardia growth: qHTS Assay for Inhibitors of Fructose-1,6-bisphosphate Aldolase from Giardia Lamblia: Giardia lamblia growth inhibition; shares compounds with Giardia FBPA inh-1; Giardia lamblia trophozoite growth inhibition; Potency, µM (titrated, usually from 57.5 µM), for inactives: at the top dose activity change, negative = inhibition, most hits filed as inhibitors; 1,500 compounds, 5% hits;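 further: potency means the concentration at half of the fitted maximal effect; trophozoites exposed to compound for 48 h at 37 °C; on the % scale 0 is the no-effect control and ±100 the full control effect; nearly all actives have a fitted effect of over 70% in size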
Mammal cell tox: qHTS Assay for Inhibitors of Fructose-1,6-bisphosphate Aldolase from Giardia Lamblia: Mammalian cellular toxicity; mammalian cell viability counter-screen, qHTS; shares compounds with Giardia FBPA inh-1; 1,500 compounds, 4% hits; Potency, µM (top dose mostly 57.5 µM), without a hit: at the highest dose viability change, negative = toxicity, hits mostly inhibitors; AID 2786, 2010;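 further: Chinese hamster ovary cells used as mammalian cytotoxicity surrogate; viability measured as cellular ATP by luminescence; potency means the concentration at half of the fitted maximal effect; compound exposure lasted 48 h before reading; on the % scale 0 is the no-effect control and ±100 the full control effect; nearly all actives have a fitted effect of over 60% in size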
Giardia FBPA inh-2: qHTS Assay for Inhibitors of Fructose-1,6-bisphosphate Aldolase from Giardia Lamblia: Primary screen confirmation. shares compounds with Giardia FBPA inh-1. purified Giardia aldolase enzyme activity, qHTS. Potency, µM (highest dose often 57.5 µM), for the others: top-dose activity change, negative = inhibition, actives largely listed as inhibitors. 1,500 compounds, 5% hits; further: potency means the concentration at half of the fitted maximal effect; on the % scale 0 is the no-effect control and ±100 the full control effect; nearly all actives have a fitted effect of over 45% in size
Rabbit aldolase: qHTS Assay for Inhibitors of Fructose-1,6-bisphosphate Aldolase from Giardia Lamblia: Rabbit FBPA Selectivity; 1,500 compounds, 4% hits; shares compounds with Giardia FBPA inh-1; Potency, µM (top dose mostly 57.5 µM), for the others: at the top dose activity, negative = inhibition, most hits filed as inhibitors; Rabbit muscle FBPA enzyme inhibition, selectivity counter-screen; further: potency means the concentration at half of the fitted maximal effect; on the % scale 0 is the no-effect control and ±100 the full control effect; nearly all actives have a fitted effect of over 60% in size
GAPDH coupling: qHTS Assay for Inhibitors of Fructose-1,6-bisphosphate Aldolase from Giardia Lamblia: Coupling assay counterscreen confirmation | GAPDH coupling enzyme counterscreen, biochemical, qHTS | shares compounds with Giardia FBPA inh-1 | 1,500 compounds, 6% hits | Potency, µM (titrated, usually from 57.5 µM), for inactives: at the top dose activity change, negative = inhibition, hits mostly inhibitors; further: potency means the concentration at half of the fitted maximal effect; on the % scale 0 is the no-effect control and ±100 the full control effect; nearly all actives have a fitted effect of over 55% in size
Numbers without * were called inactive; u = inconclusive; x = no result given; [ ] = another dose, or the depositor's remark. Unless noted, the call rests on the fitted dose curve; in most records, active means well fitted curve in the direction sought with a large enough effect; inconclusive means small, poorly fitted or top-dose-only effect, or another doubt; inactive means no such curve, though single readings can be large; an effect the other way counts as inactive or inconclusive.

SMILES	TbPYK inhibitor	Sm TGR block	Cycloheximide cs	Giardia FBPA inh-1	Shiga inhibitor	LmPK inh	Giardia growth	Mammal cell tox	Giardia FBPA inh-2	Rabbit aldolase	GAPDH coupling
CCc1ccc(CNC(=O)CCc2c(C)nn(-c3ccc(N4CCCC4)nn3)c2C)cc1	0.6%	-3.1%	x	x	x	x	x	x	x	x	x
O=C(N/N=C/c1c(O)n(-c2ccccc2)c(=S)[nH]c1=O)c1ccccc1	-19.0%	3.8%	39.8*	-15.7%	59.5*	-2.4%	3.9%[38.3 µM]	1.4%	u	-17.3%	u
COc1ccc(S(=O)(=O)c2c(Nc3cccc(C)c3C)sc(C(=O)c3ccccc3)c2N)cc1	-1.0%	-18.0%	x	x	x	x	x	x	x	x	x
O=C(NCCO)c1cc2ccccc2cc1O	-2.0%	0.1%	-2.1	1.99µM*	-7.7	-0.9%	-10.7%[38.3 µM]	-1.2%	u	u	u
N#CC1=C(S)N(c2ccccc2)C(c2cccs2)NC1=O (stereo not drawn)	-1.3%	-31.7%	2.4	6.31µM*	-13.6	-1.0%	-16.9%	-5.2%	5.0%	3.9%	5.6%
c1ccc2c(c1)CCC[C@@H]2C1=NCCN1	3.0%	x	x	-2.9%[21.7 µM]	x	x	x	x	x	x	x
CCC(c1nnnn1-c1c(C)cccc1C)N1CCN(CCN2CCOCC2)CC1 (stereo not drawn)	0.7%	x	x	x	x	x	x	x	x	x	x
COC(=O)[C@@]1(Cc2ccccc2)[C@H]2c3cc(C(=O)N(C)C)n(Cc4ccc(S(C)(=O)=O)cc4)c3C[C@H]2CN1C(=O)c1ccccc1	x	x	x	2.4%	x	x	x	x	x	x	x
COCCc1nn2c(=O)cc(COC(=O)C(c3ccccc3)c3ccccc3)nc2s1	-0.1%	0.0%	x	x	x	x	x	x	x	x	x
COc1ccc2c(c1)-c1nc(/N=C/c3cccc(OC)c3O)sc1CC2	-5.3%	5.1%	12.2	1.41µM*	34.0	u	-27.6%[38.3 µM]	-2.0%	u	u	u
NCc1c(O)ccc2ccccc12	x	12.6µM*	-0.7	-9.9%	-6.2	6.2%	-2.0%[38.3 µM]	-9.1%	1.63µM*	u	u
COc1cc2c(c(OC)c1OC)-c1c(cc3c(c1OC)OCO3)C[C@@H](C)[C@](C)(O)C2	-8.3%	x	x	x	x	x	x	x	x	x	x
COC(=O)c1ccc(OCc2nn[nH]n2)cc1	0.9%	-2.2%	-2.3	31.6µM*	5.9	-0.4%	20.7%	18.8%	13.5%	12.4%	14.2%
S=C(NCCc1ccccc1)NC1CCC(NC(=S)NCCc2ccccc2)CC1 (stereo not drawn)	5.0%	x	8.3	8.1%	-3.8	-4.2%	x	x	x	x	x
